Source: PubChem BioAssay (NCATS)
Inconclusive results are not listed. Active and inactive are the calls of the source. Unless noted, calls come from the whole dose curve; as a rule, active = well fitted curve in the direction sought with a large enough effect; inconclusive = small, poorly fitted or top-dose-only effect, or another doubt; inactive = no such curve, though single readings can be large; an effect the other way counts as inactive or inconclusive.

Experiments:
[1] = Primary qHTS for inhibitors of La Crosse Virus (LACV) - induced cell death in SH-SY5Y cells (AID 1508616);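 note: top concentration of the series differs between compounds; higher means more rescue of cells from virus-induced death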
Outline: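 Cytopathicity rescue screen: compounds pinned onto SH-SY5Y cells, which are then infected with LACV (MOI 0.01) and held 6 days at 37C. Percent activity is scaled between infected DMSO control and uninfected DMSO control.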

[2] = molecular target: Calcium and integrin-binding protein 1 (Homo sapiens) (UniProt Q99828); assay: Primary qHTS for Identification of Calcium Integrin Binding Protein 1 (CIB1) Competitor (AID 1508620);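 note: GST tagged CIB1 binding a fluorescein labelled alphaIIb integrin peptide tracer; top concentration of the series differs between compounds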
Calcium and integrin-binding protein 1 (Homo sapiens), sequence (Q99828 whole entry, looked up): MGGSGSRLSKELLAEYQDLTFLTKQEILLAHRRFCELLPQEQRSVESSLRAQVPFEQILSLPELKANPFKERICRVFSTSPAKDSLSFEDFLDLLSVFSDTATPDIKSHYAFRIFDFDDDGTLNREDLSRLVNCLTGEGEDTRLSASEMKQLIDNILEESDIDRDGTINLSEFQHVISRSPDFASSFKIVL
Outline: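 CIB1-GST (1 uM final) and compound incubated 15 min at room temperature before adding FITC-alphaIIb peptide tracer (100 nM final). Competition for binding read by fluorescence polarization (ex 480, em 540) after another 15 min at room temperature.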

[3] = A High-Content qHTS Against Drug Library for the Identification of Small Molecules that Inhibit DYT1 Early Onset Primary Dystonia-Associated Cell Pathology (AID 1645839; calls by dose curve; note: series mostly up to about 46 µM)
Outline: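 High-content imaging quantified EGFP-TorsinA mislocalization in HEK293-derived cells inducibly expressing DYT1 mutant torsinA, after 48 h exposure to compound given together with tetracycline induction. Cell count served as a toxicity channel alongside %pathology.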

Measured: Potency

OC[C@]1(O)OC[C@@H](O)[C@H](O)[C@@H]1O
inactive: [1] | [2] | [3]

O=C(O)c1ccccc1S
inactive: [1] | [2] | [3]

CN1CCCN=C1/C=C/c1cccs1
inactive: [1] | [2] | [3]

COC(=O)c1cc(S(N)(=O)=O)ccc1OC
inactive: [1] | [2] | [3]

Cc1ccc(O)cc1
inactive: [1] | [2] | [3]

CC1(C)S[C@@H]2[C@H](NC(=O)C(c3ccccc3)S(=O)(=O)O)C(=O)N2[C@H]1C(=O)O (some centres not stated)
inactive: [1] | [2] | [3]

CCOC(=O)[C@H](CCc1ccccc1)N[C@@H](C)C(=O)N(CC(=O)O)C1Cc2ccccc2C1
inactive: [1] | [2] | [3]

O=P(O)(O)OCC(O)CO (configuration not stated)
inactive: [1] | [2] | [3]

Nc1nc(=O)n([C@@H]2O[C@H](CO)[C@@H](O)[C@@H]2F)cc1I
inactive: [1] | [2] | [3]

CCOCCn1c(C2CCN(CCc3ccc(C(C)(C)C(=O)O)cc3)CC2)nc2ccccc21
inactive: [1] | [2] | [3]

C/C(=N\O)[C@@H](C)NCC(C)(C)CN[C@H](C)/C(C)=N/O
inactive: [1] | [2] | [3]

CCOC(=O)c1cc(=O)c2c(OCC(COc3cccc4oc(C(=O)OCC)cc(=O)c34)OC(=O)[C@@H](N)CCCCN)cccc2o1
inactive: [1] | [2] | [3]

CCOC(=O)Oc1ccc(CCNC(=O)[C@H](CCSC)NC(C)=O)cc1OC(=O)OCC
inactive: [1] | [2] | [3]

C1=CC2C3C=CC(C3)C2C1 (configuration not stated)
inactive: [1] | [2] | [3]
